Inconclusive results are not listed. The source made the active and inactive calls. Calls follow the shape of the dose curve; as a rule, active = well fitted cell-killing curve with a large enough effect in the repeat runs; inconclusive = weak or mixed curves; inactive = no such curve, though single readings can be large or run the other way.
Experiment: qHTS assay to identify small molecule antagonists of the peroxisome proliferator-activated receptor delta (PPARd) signaling pathway - cell viability counter screen (AID 743213); also: nearly all actives have a fitted effect of over 50% in size
Conditions: PPARd-bla HEK293H viability, CellTiter-Glo luminescence, 17 h; series mostly up to 62 µM
From the text: U.S. Tox21 Program National Center for Advancing Translational Sciences [NCATS] NIH Chemical Genomics Center [NCGC] U.S. Environmental Protection Agency [EPA] National Institutes of Environmental Health Sciences [NIEHS] National Toxicology Program [NTP] U.S. Food and Drug Administration [FDA] Tox21 Assay Overview: The peroxisome proliferator-activated receptors (PPARs) are lipid-activated transcription factors of the nuclear receptor superfamily with three distinct subtypes namely PPAR alpha, PPAR delta (PPARd) and PPAR gamma. All these subtypes heterodimerizes with Retinoid X receptor (RXR) and have different physiological functions. […] To identify the compounds that inhibit PPAR-delta signaling, GeneBLAzer PPAR delta UAS-bla HEK293H cell line (Invitrogen, Carlsbad, CA, USA) containing a beta-lactamase reporter gene under the control of an Upstream Activator Sequence (UAS) was used to screen the Tox21 compound library. The cytotoxicity of the Tox21 compound library against the PPARd-bla cell line was tested in parallel by measuring the cell viability using CellTiter-Glo assay (Promega, Madison, WI) in the same wells.
Tox21 Assay Protocol Summary: PPARd-bla cells were dispensed at 3000 cells/5uL/well in 1536-well black wall/clear bottom plates using a Multidrop Combi (Thermo Fisher Scientific, Waltham, MA) dispenser. After the assay plates were incubated at 37 C and 5% CO2 for 5 h, 23 nL of compounds dissolved in DMSO, positive controls or DMSO only was transferred to the assay plate by a Pintool station (Kalypsys, San Diego, CA), followed by addition of 1ul L165041 (300 nM, final concentration in the wells). The assay plates were incubated at 37 C for 17 h, and then 1 uL of LiveBLAzerTM B/G FRET substrate was added using a Bioraptr Flying Reagent Dispenser (FRD) workstation (Beckman Coulter, Indianapolis, IN, USA). The assay plates were incubated at room temperature for 2 h and fluorescence intensity was measured by an Envision plate reader (PerkinElmer, Shelton, CT). For cell viability readout that measures cytotoxicity, 3 ul/well of CellTiter-Glo reagent was added into the assay plates using a Bioraptr FRD. After 30 min incubation at room temperature, the luminescence intensity in the plates was measured using a ViewLux plate reader (PerkinElmer).

Compound | outcome
O=C(O)C1C(C(=O)O)C2(Cl)C(Cl)=C(Cl)C1(Cl)C2(Cl)Cl (stereo not given) | inactive
CN(C)NC(=O)CCC(=O)O | inactive
CN1C(=O)CCS(=O)(=O)C1c1ccc(Cl)cc1 (stereo not given) | inactive
N#CN=C(N)N | inactive
CCCCC(CC)C(=O)Cl (stereo not given) | inactive
CCOP(=S)(OCC)Oc1cc(C)nc(C(C)C)n1 | inactive
CNCC(O)c1ccc(O)cc1 (stereo not given) | inactive
COP(=S)(OC)Oc1ccc(SC)c(C)c1 | inactive
ClC(Cl)c1ccccc1 | inactive
Cl/C=C/Cl | inactive
CCOC(=O)CC(SP(=O)(OC)OC)C(=O)OCC (stereo not given) | inactive
Nc1ncc([N+](=O)[O-])s1 | inactive
CCCOC(=O)c1ccccc1C(=O)OCCC | inactive
CNC(=O)O/N=C/C(C)(C)S(C)(=O)=O | inactive
O=C(O)C(Br)Br | inactive
CN(C)C(=O)Nc1cccc(C(F)(F)F)c1 | inactive
Cc1cccc(N)c1C | inactive
CC(C)CCCCCCOC(=O)c1ccccc1C(=O)OCCCCCCC(C)C | inactive
NNc1ccccc1 | inactive
Nc1cc(Cl)cc(Cl)c1 | inactive

Compound | outcome
CCCCCCCCCCCCCCCCCC(=O)O | inactive
C=CCN=C=S | inactive
CC12CC1(C)C(=O)N(c1cc(Cl)cc(Cl)c1)C2=O (stereo not given) | inactive
OCCCCO | inactive
O=C(O)Cc1ccccc1 | inactive
Cc1cccc(N)c1 | inactive
C=CC#N | inactive
O=[N+]([O-])c1cc([As](=O)(O)O)ccc1O | inactive
OC[C@@H](O)[C@H]1O[C@@H]2O[C@H](C(Cl)(Cl)Cl)O[C@@H]2[C@H]1O | inactive
Oc1ccc(Cl)cc1 | inactive
COc1nc(NC(C)C)nc(NC(C)C)n1 | inactive
CN(C)C(=O)C(c1ccccc1)c1ccccc1 | inactive
CC(C)(C)C(=O)CCl | inactive
N#Cc1cccc(C#N)c1 | inactive
COP(=S)(OC)SCN1C(=O)c2ccccc2C1=O | inactive
COS(=O)(=O)OC | inactive
C=CC(=O)OCC(CC)CCCC (stereo not given) | inactive
CN(C)CCC#N | inactive
CNC(=O)O/N=C(\SC)C(=O)N(C)C | inactive
CN(C)C(=O)Cl | inactive

Source: PubChem BioAssay (Tox21)
